This is a sample that favours compounds with a hit; in the whole collection about 1.8% have one here.
PDI inh: blocks human protein disulfide isomerase activity; PDI insulin aggregation turbidity, A650, 90 min; 350,000 tested, 0.052% active; P07237; inhibition, % at 10 µM;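 active means mean inhibition across replicates of 30% or more, whatever share of single replicates reach that level; inconclusive means mean inhibition below 30% while every single replicate reaches 30%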
Target sequence (P07237 whole entry, looked up): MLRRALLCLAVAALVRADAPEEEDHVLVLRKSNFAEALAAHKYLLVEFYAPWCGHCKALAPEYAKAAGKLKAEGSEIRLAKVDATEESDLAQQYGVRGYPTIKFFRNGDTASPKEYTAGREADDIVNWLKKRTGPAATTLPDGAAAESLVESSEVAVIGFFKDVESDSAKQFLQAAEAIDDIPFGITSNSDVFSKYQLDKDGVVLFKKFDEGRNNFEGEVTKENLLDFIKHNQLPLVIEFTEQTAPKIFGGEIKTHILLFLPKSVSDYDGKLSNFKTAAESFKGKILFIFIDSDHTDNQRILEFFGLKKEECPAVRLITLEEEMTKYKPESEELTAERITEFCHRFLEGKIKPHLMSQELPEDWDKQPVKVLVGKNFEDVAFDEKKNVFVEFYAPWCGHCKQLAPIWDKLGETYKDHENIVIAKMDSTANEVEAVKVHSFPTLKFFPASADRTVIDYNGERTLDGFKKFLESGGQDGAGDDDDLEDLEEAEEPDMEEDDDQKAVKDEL
ERp5 inh: inhibitors of human ERp5 | 350,000 tested, 0.05% active | ERp5 insulin aggregation, absorbance 650 nm, 90 min | inhibition, % at 9.99 µM | AID 651711;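 active means mean replicate inhibition above about 25%, with every replicate also reaching it, limit read from the data, passing the limit was not always enough; inconclusive means only one of those two criteria met; inactive means neither criterion met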
ERAP1 inh: blocks human ERAP1 aminopeptidase activity | recombinant ERAP1, Leu-AMC fluorescence, 60 min | inhibition, % at 10.7 µM | 340,000 tested, 0.15% active | AID 652197;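 active means mean replicate inhibition of at least 30%, or all replicates individually reaching that 30% level; inactive means mean below 30% and not every replicate reaching it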
AF4-AF9 inh: inhibitors of human MLL-AF4/AF9 interaction; inhibition, % at 10 µM; 350,000 tested, 0.47% active; P42568; AlphaScreen, biotin-AF4 peptide binding to FLAG-AF9;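 active means every replicate reaching a set inhibition limit, whatever the replicate mean, cut at about 25% in these data; inconclusive means mean inhibition reaches that limit but some replicates miss it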
DENV2 CPE: DENV2-induced cell death inhibition; DENV2-infected cells, cytopathic effect rescue, plate reader; CPE inhibition, % at 9.99 µM; 350,000 tested, 1.7% active; AID 651640; in the data active means CPE inhibition above about 20%, passing the limit was not always enough; inconclusive means no clear call, values can overlap the other calls; tested in BHK-21 cells
A number is an active result; i = inactive; ? = inconclusive; nt = no result given; ! = a repeat was not active.

SMILES	PDI inh	ERp5 inh	ERAP1 inh	AF4-AF9 inh	DENV2 CPE
CC(=O)Nc1scc(C)c1-c1nc2ccccc2s1	i	i	i	i	50
CCC(=O)N(C)C[C@@H]1Oc2ncc(-c3ccc(C#N)cc3)cc2C(=O)N([C@H](C)CO)C[C@H]1C	nt	i	i	i	i
CN1CCN(C(=O)c2cc3sc4ccccc4c3s2)CC1	i	i	i	nt	43.4
COc1cccc(NC(=O)Nc2ccc3c(c2)C(=O)N(C)C[C@H](OC)[C@@H](C)CN(CC2CC2)[C@H](C)CO3)c1	nt	i	i	i	i
O=C(Nc1ccc(F)cc1)C(Sc1nnc2ccccn12)c1ccccc1 (stereo unspecified)	i	i	i	49	i
CC(O)[C@H]1CNC(=S)N1CCc1cccc(F)c1 (stereo partly specified)	i	i	i	i	i
C[C@@H]1CN([C@H](C)CO)C(=O)c2cccc(NC(=O)C3CCOCC3)c2O[C@H]1CN(C)Cc1ccc(Oc2ccccc2)cc1	nt	i	i	i	25
CCOC(=O)C[C@H]1c2ccccc2S(=O)(=O)N1c1ccccc1	i	i	nt	i	37
COc1ccc(C#Cc2ccc([C@H]3[C@H](CO)N4CCCCN(Cc5ccccc5F)C[C@@H]34)cc2)cc1	nt	i	i	32	i
O=C(Nc1ccc2c(c1)[C@@H]1C[C@@H](CC(=O)N3CCOCC3)O[C@@H](CO)[C@@H]1O2)Nc1ccccc1F	nt	i	i	i	i
CCC(=O)N1[C@@H](CO)[C@@H](c2ccccc2)C12CN(Cc1cccnc1)C2	nt	i	i	i	i
C[C@@H]1CN([C@@H](C)CO)C(=O)Cc2cc(NS(=O)(=O)c3ccc(F)cc3)ccc2O[C@@H]1CN(C)Cc1ccc(C(=O)O)cc1	nt	i	i	i	30
CCCCN1C(Nc2ccccc2)=NC[C@@H]1Cc1ccccc1	i	i	nt	i	22
O=C(NC1CCCC1)N1CCCCN2[C@H](CO)[C@@H](c3ccc(-c4cncnc4)cc3)[C@H]2C1	nt	i	i	i	i
C[C@@H]1CCCCO[C@@H](CN(C)C(=O)Nc2ccc(C(F)(F)F)cc2)[C@H](C)CN([C@H](C)CO)C(=O)c2cc(NC(=O)Cc3ccccc3)ccc2O1	nt	nt	nt	nt	91
Cc1ccc(-c2cccc(C3CC=CC4C3C(=O)N(Cc3ccccc3)C4c3ccc(C(F)(F)F)cc3)c2)cc1 (stereo unspecified)	i	i	i	i	93
CCCNC(=O)N1CC2(C1)[C@H](c1ccccc1)[C@@H](CO)N2C(=O)C1CCCC1	nt	i	i	i	i
CC(=O)N1CC2(C1)[C@H](c1ccc(-c3ccccc3C)cc1)[C@@H](CO)N2C(=O)CC1CC1	nt	i	i	i	i
Cc1noc(C)c1S(=O)(=O)Nc1ccc2c(c1)C(=O)N([C@@H](C)CO)C[C@@H](C)[C@H](CN(C)C(=O)CCC(F)(F)F)OCCCC[C@@H](C)O2	nt	i	i	i	i
C[C@H]1CN([C@@H](C)CO)C(=O)c2cc(/C=C/c3ccccc3)cnc2O[C@@H]1CN(C)C(=O)CN1CCOCC1	nt	i	i	i	i
CCC(=O)Nc1ccc2c(c1)C(=O)N(C)[C@H]1CC[C@@H](CC(=O)NCc3ccccc3Cl)O[C@@H]1CO2	nt	i	i	i	i
CN(C)S(=O)(=O)c1cccc(C(=O)NCC2(N3CCOCC3)CCCCC2)c1	i	i	i	i	i
CC(C)NC(=O)N1CCCCN2[C@H](CO)[C@@H](c3ccc(C#Cc4ccccc4)cc3)[C@@H]2C1	nt	i	nt	i	nt
CCOC(=O)C1=CN2CCC[C@H]2CC1=O	i	i	nt	i	63.1
CCCCNC(=O)CNC(=S)N(CCCN1CCOCC1)Cc1cccs1	i	i	i	i	44.5
SMILES	PDI inh	ERp5 inh	ERAP1 inh	AF4-AF9 inh	DENV2 CPE
C[C@@H]1CN([C@H](C)CO)C(=O)c2cc(-c3cccnc3)cnc2O[C@@H]1CN(C)C(=O)NC1CCCC1	nt	i	i	i	i
COc1ccc2c3c([nH]c2c1)[C@@H](CO)N(Cc1ccccc1Cl)CC31CCN(C(=O)C2CC2)CC1	nt	i	i	i	?
CC1Oc2ccccc2N(CC(=O)N2CCCc3ccccc32)C1=O (stereo unspecified)	i	i	i	i	i
COc1ccc2c3c([nH]c2c1)[C@H](CO)N(C(=O)C1CCC1)CC31CCN(Cc2nccs2)CC1	nt	i	i	i	41
O=C(c1ccccc1F)N1C[C@H]2[C@@H](c3ccccc31)[C@H](CO)N2C(=O)c1ccncc1	nt	i	i	i	22
COc1ccc(NC(=O)/C=C/c2cccc(C(F)(F)F)c2)cn1	i	i	i	i	23
C[C@@H]1CN([C@H](C)CO)C(=O)c2cccc(N(C)C)c2O[C@H]1CN(C)Cc1ccccc1	nt	i	i	i	i
COc1ccc(CN(C)C[C@H]2OCCCC[C@H](C)Oc3ccc(NS(=O)(=O)c4cccs4)cc3C(=O)N([C@@H](C)CO)C[C@@H]2C)cc1	nt	i	i	i	?
O=C(CCCc1ccccc1)Nc1cccc([N+](=O)[O-])c1	i	i	i	i	40
O=C1c2ccccc2S(=O)(=O)c2cc(C(=O)N3CCN(c4ccc(Cl)cn4)CC3)ccc21	i	i	i	i	42
Cn1cccc1CN1CCC[C@]2(N[C@H](c3ccccc3)[C@@H]3C(=O)N(Cc4ccccc4)C(=O)[C@@H]32)C1=O	i	i	i	i	40.7
O=C(NC[C@H]1N[C@H](CO)[C@@H]1c1ccc(C2=CCCC2)cc1)C1CC1	nt	nt	nt	i	i
CSc1ccccc1NC(=O)c1cc2c(=O)n3ccccc3nc2s1	i	i	i	i	22.3
COc1ccc(C#Cc2ccc([C@H]3[C@H](CO)N4CCCCN(C(=O)c5ccncc5)C[C@@H]34)cc2)cc1	nt	i	i	i	47.4
Cc1cccc(OCC(=O)Nc2ccc(N3CCN(C(=O)c4ccccc4)CC3)cc2)c1C	i	i	i	i	42.5

Screening data as filed in PubChem.
